PfHsp90 set2: growth inhibition of PfHsp90-expressing yeast, primary screen, antimalarial PfHsp90 inhibitor project, S. cerevisiae, BacTiter-Glo luminescence, single point, set 2 | BacTiter-Glo ATP, 48 h; yeast lacking PDR1 and PDR3 efflux regulators | inhibition, % at 9.4 µM | 310,000 tested, 0.32% active;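 active = every replicate shows inhibition above about 80%, whatever the replicate mean, limit read from the data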;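 also: 0% = DMSO neutral controls and 100% = 20 µM radicicol positive controls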
tim10-1 inh: growth inhibitors of tim10-1 mutant yeast, primary screen, luminescence, uHTS | 330,000 tested, 2.2% active | S. cerevisiae tim10-1 ts strain growth, BacTiter-Glo, 24 h | inhibition, % at 20 µM;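 active = inhibition of at least 40%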;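 also: mutant grown at 25 °C; 0% = DMSO wells with yeast and 100% = wells holding no yeast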
TIM10 inh: growth inhibitors of isogenic TIM10 control yeast, primary screen, counter-screen for tim10-1 yeast inhibitor project, luminescence, uHTS; S. cerevisiae TIM10 strain growth, BacTiter-Glo luminescence, 24 h; inhibition, % at 10 µM; 330,000 tested, 1.4% active;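 active = inhibition of 40% or more at the single tested concentration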;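 also: wild-type TIM10 isogenic control strain grown at permissive 25 °C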
tim23-1 inh: growth inhibitors of tim23-1 mutant yeast, primary screen, luminescence, uHTS | inhibition, % at 20 µM | 330,000 tested, 1.3% active | AID 463212, 2010 | S. cerevisiae tim23-1 growth, BacTiter-Glo luminescence, 24 h;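 active = growth inhibition of the mutant yeast at or above 50%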;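 also: temperature-sensitive mutant grown at 25 °C; plate controls were DMSO-treated mutant yeast for no effect and medium wells lacking yeast for full effect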
NALP3 yeast inh: NALP3 inflammasome inhibitors in reconstituted yeast, primary screen, luminescence, uHTS. Yeast reconstituted NLRP3/ASC/caspase-1, beta-gal luminescence, 24 h. inhibition, % at 10 µM. 330,000 tested, 0.39% active;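 active = inhibition of 50% or more; inactive = inhibition below 50%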;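 also: plate controls were induced DMSO wells for no effect and uninduced yeast grown without galactose for full effect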
NALP3 confirm: NALP3 inhibitors retested in yeast, confirmation, luminescence, single concentration. shares compounds with NALP3 yeast inh. yeast expressing human NALP3. inhibition, % at 10 µM. 1,300 tested, 81% active. AID 435006, 2010; in the data active = inhibition above about 48%
Casp1-ASC yeast: CASP1-PYCARD signaling inhibition in yeast, confirmatory test, counterassay for NLRP3 inhibitor program, one-dose; yeast expressing Caspase-1-ASC, luminescence counter screen; 1,000 tested, 66% active; AID 488784, 2010; inhibition, % at 10 µM; shares compounds with NALP3 yeast inh
NALP3 retest: NALP3 inhibitors in yeast, repeat test, confirmation, luminescence, single concentration, retest | 1,000 tested, 53% active | yeast expressing human NALP3, luminescence read-out | inhibition, % at 10 µM | shares compounds with NALP3 yeast inh
Starred values were filed as active, the others as inactive; x = not tested or not shown. Only some compounds are listed: those with a hit (about 3.7% of all), similar ones and a draw of the others. Rule as the data show it, unless noted: active = inhibition above about 50%; inactive = the rest.

SMILES	PfHsp90 set2	tim10-1 inh	TIM10 inh	tim23-1 inh	NALP3 yeast inh	NALP3 confirm	Casp1-ASC yeast	NALP3 retest
CC1=CC(C)(C)N2C(=O)C3(C(C#N)=C(N)Oc4cc(O)ccc43)c3c(C)c(C)cc1c32 (stereo not given)	-22	35	30	32	-1	x	x	x
COc1cccc(OC)c1C(=O)Nc1nc2ccc([N+](=O)[O-])cc2s1	16	18	35	16	55*	74*	x	x
O=C(CN1C(=O)COc2ccccc21)NCc1ccccn1	x	-1	1	8	19	x	x	x
Cc1cc(Cl)c(S(=O)(=O)NC2CCCCC2)cc1OCC(=O)Nc1nncs1	-25	-20	-13	4	50*	50*	36	30
COc1ccc(CCn2c(C3CCCCC3)nc3c(c(=O)c4ccccc4n3C)c2=O)cc1OC	9	-30	16	25	64*	84*	44	50
Cc1ccccc1-c1nc(SCc2ccccn2)c2c(=O)n(C)c(=O)n(C)c2n1	-2	-6	-18	-28	12	x	x	x
CCN1CCN(CCNC(=O)c2ccc(CS(=O)c3ccc(Cl)cc3)o2)CC1 (stereo not given)	0	13	-2	11	7	x	x	x
CCOC(=O)c1nc(C)nc(Sc2n[nH]c(-c3cc(Cl)cc(Cl)c3)n2)c1C	2	11	10	23	51*	31	x	x
CC(OC(=O)Cn1cnc2c1c(=O)n(C)c(=O)n2C)C(=O)c1ccccc1 (stereo not given)	x	-1	-5	-5	5	x	x	x
CCc1cc(C(=O)Nc2cc(Cl)ccc2N2CCN(C)CC2)sc1C	7	-3	-2	11	67*	79*	77*	73*
Cc1c(C(=O)Nc2cc(F)cc(F)c2)cnn1-c1ccccc1	7	2	-2	26	71*	76*	76*	70*
Cc1ccc(C(=O)NCCOC23CC4CC(CC(C4)C2)C3)cc1	-2	33	33	45	15	x	x	x
Nc1nonc1-n1nnc(C(=O)N/N=C/c2cccc(Cl)c2)c1CSc1ccc(Cl)cc1	-3	-10	8	1	6	x	x	x
CCCCCCCC1c2c(c(C)c(C)oc2=O)Oc2c(C)c(C)oc(=O)c21	9	13	1	22	2	x	x	x
O=C(O)c1ccccc1CSc1nc2ccccc2n1Cc1ccccc1C(=O)O	-13	-9	2	6	5	x	x	x
Cc1ccc(OCc2nc(-c3ccccn3)no2)c(Br)c1	3	-11	0	-1	42	x	x	x
CCc1noc(C)c1C(=O)Nc1nc2c(C)cc(C)cc2s1	25	25	1	20	72*	77*	75*	61*
O=C(Nc1nc(-c2ccco2)c(-c2ccco2)s1)C1CC(=O)N(c2ccc3c(c2)OCCO3)C1 (stereo not given)	-12	17	23	19	11	x	x	x
Cc1ccc(NC(=O)c2ncn(CCCNCc3ccccc3)n2)cc1C	35	x	x	x	x	x	x	x
CN1CCN(c2ccc(NC(=O)c3cccc(OCc4ccccc4)c3)cc2)CC1	53	-20	-22	-81	50*	55*	39	37
COc1ccccc1NC(=O)c1ccc(NC(=O)CN(C)Cc2ccccc2F)cc1	x	25	29	39	12	x	x	x
COc1ccc(C(=O)c2cc([N+](=O)[O-])ccc2N2CCCC2)cc1	23	29	18	19	56*	23	x	x
COc1cccc2cc(C(=O)c3ccccc3)oc12	-65	1	9	33	50*	34	x	x
Cc1cc(C)n2nc(SCc3ccc(F)cc3Cl)nc2n1	22	2	15	37	27	x	x	x
COc1ccc(C)cc1NC(=O)c1cc(S(=O)(=O)N2CCOCC2)cn1C	11	9	-6	16	5	x	x	x
SMILES	PfHsp90 set2	tim10-1 inh	TIM10 inh	tim23-1 inh	NALP3 yeast inh	NALP3 confirm	Casp1-ASC yeast	NALP3 retest
COc1ccc(C(=O)NC(=S)NNC(=O)c2ccc(C)cc2)cc1	-6	13	36	29	54*	66*	55*	60*
Cc1c(/C=N/O)c2ccccn2c1C(=O)c1ccc(F)cc1	33	17	-12	16	62*	77*	49	44
COc1ccc(CCn2c(C3CCCCC3)nc3c(c(=O)c4ccccc4n3C)c2=O)cc1	x	3	34	41	67*	65*	55*	61*
O=C(O)c1ccccc1NSc1ccccc1[N+](=O)[O-]	-44	27	20	11	5	x	x	x
CCC(=O)N1CCN(CCN=CC2=C(O)CC(c3ccc(OC)cc3)CC2=O)CC1 (stereo not given)	-18	15	-1	21	53*	35	x	x
O=C(O)CCC(=O)Nc1ccc(Br)cc1C(=O)c1ccc(Cl)cc1	11	-7	18	18	-1	x	x	x
CC(C)NC(=O)c1c(O)c2cccc3c2n(c1=O)CCC3	1	18	3	3	14	x	x	x
CC(C)CN1C(=O)c2ccc(NC(=O)c3ccccc3F)cc2C1=O	30	-14	14	3	10	x	x	x
CCn1c(SCC(=O)Nc2ccccc2C)nc2nc3c(cc2c1=O)COC(C)(C)C3	13	-8	0	6	7	x	x	x
Cc1ccc(OCc2nc(-c3ccccn3)no2)cc1	16	32	27	46	56*	70*	72*	64*
CCOC(=O)CCSc1nc2c(c(C(F)(F)F)c1C#N)CCC2	-15	6	-16	10	60*	47*	64*	59*
Cc1ccc(OCCn2cnc(Cl)c2Cl)cc1	x	15	-14	1	50*	59*	x	x
CC1=NN(C(=O)c2ccc(Br)cc2)C(O)(C(F)(F)OC(F)(F)F)C1 (stereo not given)	64	25	2	19	51*	50*	x	x
CC(=O)[C@H]1CCC2C3CC=C4C[C@@H](O)CC[C@]4(C)C3CC[C@@]21C (stereo not given in full)	-4	11	7	17	53*	64*	x	x
Cc1ccc(S(=O)(=O)N(C)C)cc1NC(=S)NC(C)CCCC(C)C (stereo not given)	10	15	13	19	9	x	x	x
